Screening data (PubChem BioAssay)
In the library only some 0.43% were active in any assay of this set; here they are far more common.
GLA inh pH 4.5: blocks human alpha-galactosidase A at pH 4.5; AID 1467; purified enzyme, 4-MU-alpha-Gal fluorescence, pH 4.5; 230,000 tested, under 10 active; activity change, negative = inhibition, % at 105 µM;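 also: 0% = full activity with enzyme and -100% = basal without enzyme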
GLA spleen mod: inhibits or activates alpha-galactosidase in human spleen homogenate. P06280. human spleen homogenate, 4MU-alpha-Gal fluorescence, 40 min. Potency, µM (series often up to 80 µM), for inactives: top-dose activity change, negative = inhibition, actives largely listed as inhibitors. hit rate 0.008% among 240,000;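 also: potency is read from the fitted curve at half-maximal effect; 0% = enzyme with vehicle and -100% = no enzyme basal signal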
Target sequence (P06280 32-429 limits assumed): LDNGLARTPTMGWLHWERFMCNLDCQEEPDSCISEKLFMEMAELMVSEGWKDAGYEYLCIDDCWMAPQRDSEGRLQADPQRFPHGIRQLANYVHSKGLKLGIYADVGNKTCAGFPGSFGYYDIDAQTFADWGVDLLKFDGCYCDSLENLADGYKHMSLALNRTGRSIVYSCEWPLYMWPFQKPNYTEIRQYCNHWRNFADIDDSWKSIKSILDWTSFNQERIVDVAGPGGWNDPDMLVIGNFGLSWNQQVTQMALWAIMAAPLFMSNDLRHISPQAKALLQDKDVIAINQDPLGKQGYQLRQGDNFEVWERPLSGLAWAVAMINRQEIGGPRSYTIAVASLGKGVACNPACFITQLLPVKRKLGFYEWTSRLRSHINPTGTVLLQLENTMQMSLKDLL
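qHTS titration in buffer at pH 5.0. Alpha-galactosidase activity in spleen homogenate was measured via 4-methylumbelliferone release from 1 mM fluorogenic substrate after 40 min at 37C and a pH 10 stop. AC50 came from Hill fits of control-normalized data.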
GAA inhib: inhibitors of human lysosomal alpha-glucosidase | P10253 | purified human GAA, 4-MU-alpha-glucoside fluorescence | Potency, µM (titrated, usually from 76.9 µM), for the others: top-dose activity change, negative = inhibition, usual class: inhibitors | hit rate 0.005% among 200,000 | AID 1466;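 also: potency is read from the fitted curve at half-maximal effect; plate controls were uninhibited enzyme wells for no effect and no-enzyme background for full effect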
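Endpoint fluorogenic read: 20 min room-temperature reaction of 4 nM human alpha-glucosidase with 400 uM 4-methylumbelliferyl-alpha-D-pyranoside, pH 5.0, quenched with 1M NaOH/1M glycine pH 10. AC50 from Hill modeling.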
GAA glycogen: alters human alpha-glucosidase cleavage of glycogen; recombinant GAA, glycogen substrate, Amplex Red glucose oxidase fluorescence; Potency, µM (titrated, usually from 76.4 µM), without a hit: top-dose activity change, negative = inhibition, usual class: inhibitors; hit rate 0.38% among 300,000;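 also: potency is read from the fitted curve at half-maximal effect; 0% = full enzyme reaction and -100% = no-enzyme basal signal; the screen sought inhibitors and activators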
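Natural-substrate format: glycogen cleavage by 4 nM human enzyme, glucose read by Amplex Red coupling (Ex 573, Em 610 nm). Normalized to enzyme and no-enzyme controls.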
N370S GC mod: N370S glucocerebrosidase modulation, Gaucher chaperone candidate | P04062 | N370S GC spleen homogenate, 4MU-glucoside fluorescence | Potency, µM (series often up to 59.4 µM), for inactives: top-dose activity change, negative = inhibition, most hits filed as inhibitors | hit rate 0.092% among 330,000 | AID 2101;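 also: potency is read from the fitted curve at half-maximal effect; 0% = full enzyme activity and -100% = no enzyme basal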
GAA spleen mod: inhibits or activates alpha-glucosidase in human spleen homogenate; human spleen homogenate, 4-MU-alpha-glucoside fluorescence; hit rate 0.006% among 240,000; Potency, µM (top dose mostly 79.9 µM), inactives show at the highest dose activity change, negative = inhibition, usual class: inhibitors;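 also: potency is read from the fitted curve at half-maximal effect; 0% = enzyme with vehicle and -100% = no enzyme basal signal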
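Compounds were titrated against alpha-glucosidase in spleen homogenate at pH 5.0, with 1 mM 4-methylumbelliferyl substrate for 40 min at 37 C. Reactions were quenched with pH 10 NaOH/glycine and fluorescence measured.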
Active calls of the source: *; ? = inconclusive; nt = no result shown; [ ] = remark or other dose. Calls follow the shape of the dose curve; as a rule, active = well fitted curve in the direction sought with a large enough effect; inconclusive = small, poorly fitted or top-dose-only effect, or another doubt; inactive = no such curve, though single readings can be large; an effect the other way counts as inactive or inconclusive.

SMILES | GLA inh pH 4.5 | GLA spleen mod | GAA inhib | GAA glycogen | N370S GC mod | GAA spleen mod
O=C(Nc1cc(S(=O)(=O)N2CCOCC2)ccc1N1CCOCC1)c1cc(=O)[nH]c2ccccc12 | -11 | -7% | ? | 28µM* | 4% | -17%
NS(=O)(=O)c1ccc(NNC(=O)c2ccccc2C(=O)O)cc1 | -1 | -1% | nt | ? | 2% | -12%
O=C1OC2(CCCCC2)CC2=C1C1O[C@](c3ccsc3)(Cc3c1ccc1ccccc31)O2 | nt | nt | nt | -13%[15.3 µM] | 1%[12.8 µM] | nt
Cc1cc(NC(=O)c2c(F)cccc2Cl)no1 | 4 | 0% | -4% | 4% | 12% | -6%
COc1ccc(-c2nc3ncccn3c2Nc2ccc3c(c2)OCCO3)cc1 | 0 | 8% | -2% | ? | 9% | 0%
Cc1c(N=Cc2ccco2)c(=O)n(-c2ccccc2)n1C | 8 | -4% | 3% | 10µM* | 11% | -15%
COc1cc(OC)cc(C2=Nn3c(nnc3-c3ccccc3OC)SC2)c1 | nt | 7% | nt | nt | 0% | -7%
O=C(COc1ccc2ccccc2c1)N1CCN(c2ccccc2O)CC1 | 7 | 2% | -9% | 14µM* | -23% | -3%
Cc1ccc(-c2nc3cnccn3c2Nc2c(C)cccc2C)o1 | 9 | 0% | -11%[15.4 µM] | 3.5µM* | 11% | 0%
CCc1ccc(CNc2ccc(N3CCN(C(C)=O)CC3)cc2)cc1 | 1 | 1% | -1% | ? | -14% | 0%
CC(N)CN (centres undefined) | nt | 1% | nt | nt | -7% | -12%
CSc1cccc(NC(=O)CNC(=O)c2ccc3c(c2)OCO3)c1 | nt | nt | nt | nt | 5% | nt
Cc1sc(NC(=O)c2ccccc2)c(C(c2ccccn2)N2CCN(CCO)CC2)c1C (centres undefined) | -8 | 12% | -1% | -10% | 11% | -1%
COc1cc(CN2CCN(c3cccc(C)c3C)CC2)cc(OC)c1O | 4 | -25% | -9% | 28µM* | -3% | -16%
COc1ccc(NC(=S)N/N=C2\CC(C)(C)Oc3ccc(O)cc32)cc1 | -3 | -4% | -5% | 8.9µM* | -3% | -2%
Cc1cc(=O)c2c(O)c3c(O)cc(O)c4c5c(O)cc(O)c6c(O)c7c(=O)cc(C)c8c1c2c(c34)c(c65)c78 | -7 | -12% | nt | nt | -6% | -4%
CN1c2ccccc2C(C)(C)C12C=Nc1c(cc(N3CCOCC3)c3ccccc13)O2 (centres undefined) | -15 | 9% | 5% | -22% | ? | 3%
Cc1cc(C)c2c(-n3cccc3)c(C(=O)NNS(=O)(=O)c3ccc(Br)cc3)sc2n1 | -5 | 6% | -5% | 18µM* | ? | -6%
COC(=O)C1=C[C@@H](C(=O)OC)C2C3=C(C(=O)[C@@]2(C)NC(=O)c2ccccc2)[C@H](c2ccccc2)n2c(=O)n(-c4ccccc4)c(=O)n2[C@@H]3C1 (some centres undefined) | nt | -3% | nt | nt | -5% | 1%
Cc1ccc(C)c(NC(=S)NNC(=O)c2ccco2)c1 | -9 | 9% | 0% | 22µM* | -5% | 0%
O=c1c(O)c(-c2ccc(O)cc2O)oc2cc(O)cc(O)c12 | 0 | -1% | 0%[15.4 µM] | 3.2µM* | -10% | -11%
COc1cc(-c2oc3cc(O)cc(O)c3c(=O)c2O[C@@H]2O[C@H](CO)[C@@H](O)[C@H](O)[C@H]2O)ccc1O | nt | 3% | nt | nt | -4% | -1%
CCOc1ccc(-c2cnc(NCc3ccc(C(F)(F)F)cc3)n2C)cc1 | nt | nt | nt | 32µM* | nt | nt
CCOC(=O)CNC(=O)O[C@H]1C(=O)c2cc(OC)ccc2O[C@@H]1c1ccc(OC)c(Br)c1 | -1 | -6% | nt | nt | 3% | -5%
COCCCNc1nc2c([nH]1)c(=O)[nH]c(=O)n2C | nt | 3% | -4% | ? | 12% | -3%
SMILES | GLA inh pH 4.5 | GLA spleen mod | GAA inhib | GAA glycogen | N370S GC mod | GAA spleen mod
CC(C)C[C@H](NC(=O)[C@H](CC(C)C)NC(=O)[C@@H](Cc1c[nH]c2ccccc12)NC(=O)[C@H](Cc1ccccc1)NC(=O)[C@@H](Cc1c[nH]c2ccccc12)NC(=O)[C@H](CCC(N)=O)NC(=O)[C@H](CCC(N)=O)NC(=O)[C@@H]1CCCN1C(=O)[C@H](CCCCN)NC(=O)[C@@H]1CCCN1C(=O)[C@@H](CCCNC(=N)N)NC(=O)[C@@H]1CCCN1C(=O)CNC(=O)[C@H](CC(C)C)NC(=O)[C@H](CC(C)C)NC(=O)[C@H](Cc1ccc(O)cc1)NC(=O)CNC(=O)[C@H](C)NC(=O)[C@H](CO)NC(=O)[C@H](CC(N)=O)NC(=O)[C@H](CC(C)C)NC(=O)[C@@H](NC(=O)[C@H](Cc1c[nH]c2ccccc12)NC(=O)CN)[C@@H](C)O)C(N)=O | nt | -1% | nt | nt | -5% | -2%
CC(C)C(=O)c1ccc(O)c(O)c1 | -7 | -7% | nt | 7.1µM* | -1% | 1%
C=C1C[C@]23CC[C@H]4C(CO)(CO)C[C@@H](O)C[C@@]4(C)[C@@H]2CC[C@H]1C3 | -2 | 3% | nt | nt | -2% | 0%
CSc1ccccc1NC(=O)CN(C)CC(=O)NCc1ccccc1 | 12 | 35µM* | 1% | 5% | 29% | ?
COc1cc(OC)c(C2Nc3cccc4cccc(c34)N2)c(OC)c1 | nt | nt | nt | ? | -8% | nt
CCOc1ccc(NC(=S)N(CCc2c(C)[nH]c3ccc(C)cc23)Cc2ccco2)cc1 | 10 | 7% | 3% | 35µM* | 13% | 2%
COc1ccc(NCc2ccc([N+](=O)[O-])s2)c(OC)c1 | 0 | -4% | -5% | 9.9µM* | -12% | 3%
COc1ccc(OC)c(N/C(C)=C/C(=O)c2ccncc2)c1 | nt | nt | nt | -11%[76.3 µM] | -1% | nt
CN1CCC(=O)N(C(CSc2ccc(Br)cc2)c2ccccc2)CC1 (centres undefined) | nt | 0% | nt | nt | -15% | -1%
CCN(C(=O)CSc1nnc(-c2cc(OC)c(OC)c(OC)c2)o1)c1ccccc1 | nt | nt | nt | -7%[76.3 µM] | nt | nt
N#C/C(=C\c1c[nH]c2ccccc12)C(=O)c1ccc(O)c(O)c1 | -5 | 2% | nt | nt | -25% | 6%
Cc1oc2cc(O)cc(C)c2c(=O)c1-c1cnn(-c2ccccc2)c1 | 6 | 0% | 0% | -6% | 11% | -7%
CCN1C(=NCc2cc(OC)c(OC)c(OC)c2)N[C@@H](c2cccc(F)c2)C(C(=O)OC)=C1C | nt | nt | nt | -7%[76.3 µM] | -20% | nt
COc1ccc(Nc2nc3c([nH]2)c(=O)[nH]c(=O)n3C)cc1 | 7 | 3% | -2% | 10µM* | 2% | -4%
CCOC(=O)C1CCCN(Cc2nc(N)nc(Nc3ccccc3)n2)C1 (centres undefined) | 3 | 6% | ? | 4µM* | -12% | 5%
Nc1cc(Cl)c(N)c(Cl)c1 | nt | -2% | nt | nt | -4% | -7%
COc1ccccc1N1C(=O)N(C(C)=O)C2C1Nc1ccccc1N2C (centres undefined) | 0 | 0% | -8% | 35µM* | 0% | -2%
CCN1CCCc2cc(CN(CCN3CCOCC3)C(=S)Nc3ccc(OC)c(OC)c3)ccc21 | 0 | 6% | -4% | ? | -20% | 0%
COC(=O)c1ccc(O)c(Sc2cc(C(=O)OC)ccc2O)c1 | -4 | 1% | -7% | -16% | 0% | -13%
